# Compounds with a hit are over-represented: about 2.2% of the library has one in this group of screens.
# EWS-Fli block: inhibitors of EWS/Fli oncoprotein transcriptional activity; hit rate 0.67% among 350,000; A673 NR0B1-luciferase reporter, viability-normalised; inhibition, % at 12.6 µM;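 active = mean inhibition of at least 50% after viability correction, with every replicate also passing that limit; inconclusive = mean reaches 50% but only one of two replicates passes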;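 note: firefly luciferase signal divided by Alamar Blue viability fluorescence both relative to DMSO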
# TRPM1 prom inh: MITF TRPM1 promoter inhibition in SK-MEL-5 cells; SK-MEL-5 TRPM1 promoter luciferase, 24 h; hit rate 0.83% among 330,000; inhibition, % at 12.5 µM;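 active = mean inhibition across replicates of 60% or more, whatever share of single replicates reaches that level; inconclusive = some that reach 60%, reason not given; inactive = mean inhibition across replicates below 60%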
# Shn3 3UTR inh: inhibitors of Schnurri-3 3'UTR reporter in osteoblasts. inhibition, % at 12.5 µM. hit rate 0.52% among 360,000. Clone20 osteoblast Shn3 3'UTR firefly luciferase, 24 h;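 active = mean inhibition of at least 75% with every replicate also reaching 75%; inconclusive = mean inhibition at least 75% but some replicate below; inactive = mean inhibition below 75%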;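 note: 0% = median of neutral control wells and 100% = pilot-screen positive control compound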
# EBV LMP1 NFkB: Epstein-Barr LMP1 NF-kappaB reporter inhibition; LMP1-induced NF-kappaB luciferase reporter cells, luminescence; inhibition, % at 12.5 µM; hit rate 0.69% among 350,000; AID 504558; in the data active = inhibition above about 41%; inconclusive = no clear call, values can overlap the other calls;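 note: 0% = neutral control wells and 100% = reference inhibitor control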
# LGR2 antag: inhibitors of bursicon-induced Drosophila LGR2 receptor cAMP signaling | HEK293 LGR2, CRE-luciferase, bursicon-stimulated, 4 h | inhibition, % at 9.99 µM | hit rate 0.35% among 380,000 | AID 720647;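 active = drop in luminescence signal, shown as inhibition above about 50% in the replicate tests, limit read from the data, passing the limit was not always enough; inconclusive = probably only some replicates passing the limit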;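 note: agonist challenge used bursicon conditioned medium at about half maximal strength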
# PAX8 inh HTS: PAX8 transcriptional activity inhibition; RMG-I TPO-luciferase reporter, SteadyGlo, 24 h; inhibition, % at 12.6 µM; hit rate 1.2% among 360,000; AID 652154;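 active = mean replicate inhibition at least 60% with every replicate also reaching 60%; inconclusive = only one of the two criteria is met; inactive = mean below 60% and not all replicates reaching 60%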;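 note: luciferase light reporting Pax8 driven TPO promoter activity; plate controls were median of neutral control wells for no effect and mitoxantrone controls for full effect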
# * hit, by the source's call; u = inconclusive; x = no result given.
SMILES,EWS-Fli block,TRPM1 prom inh,Shn3 3UTR inh,EBV LMP1 NFkB,LGR2 antag,PAX8 inh HTS
C=CCn1c(C)c(C(C)=O)c(N2CCN(C(c3ccccc3)c3ccccc3)CC2)nc1=S,14.9,2.4,10.9,55.4*,-15.1,3.7
C[C@H]1CN([C@@H](C)CO)C(=O)Cc2cc(NC(=O)Nc3ccc(F)cc3)ccc2O[C@@H]1CN(C)Cc1ccc(Cl)c(Cl)c1,0.4,x,x,x,4.9,0.0
CN1C(=O)c2cc(NC(=O)c3cccc(Cl)c3)ccc2OC[C@H]2O[C@H](CC(=O)NC3CCCCC3)CC[C@@H]21,0.4,x,x,x,-6.5,69.9*
COc1ccc(-c2cnc3c(NC=O)cc(-c4ccc(F)cc4)cn23)cc1OC,33.5,x,15.5,x,-25.7,69.2*
O=C(C1CCOCC1)N1CC(=O)N2[C@H](C1)[C@H](c1ccc(/C=C/c3ccccc3)cc1)[C@@H]2CO,3.9,x,x,x,-0.6,12.4
CC1CCN(C(=O)c2nc[nH]c2C(=O)O[C@H](C)c2ccccc2)CC1,-3.7,12.3,-1.3,-3.7,-8.7,-21.9
C[C@@H]1CN([C@H](C)CO)C(=O)c2cc(NC(=O)Nc3ccc(F)cc3)ccc2O[C@@H](C)CCCCO[C@@H]1CN(C)Cc1ccc(C(F)(F)F)cc1,6.7,x,x,x,-0.4,93.4*
C[C@@H]1CN([C@H](C)CO)C(=O)c2cc(C#C[C@@H](C)O)cnc2O[C@H]1CN(C)C(=O)CN1CCOCC1,-6.5,x,x,x,5.9,5.3
O=C(NCC[C@H]1CC[C@H](NS(=O)(=O)c2cccc(F)c2)[C@@H](CO)O1)C1CCOCC1,-0.4,x,x,x,1.2,x
COc1ccc(S(=O)(=O)N(C)C[C@@H]2OCCCC[C@H](C)Oc3ccc(NC(=O)NC4CCCCC4)cc3C(=O)N([C@@H](C)CO)C[C@@H]2C)cc1,13.3,x,x,x,-10.2,66.0*
Cc1noc(C)c1S(=O)(=O)Nc1ccc2c(c1)CC(=O)N([C@H](C)CO)C[C@@H](C)[C@@H](CN(C)S(C)(=O)=O)O2,5.0,x,x,x,1.1,-25.1
CC1C(=O)N(Cc2cn(CCC3OCCCO3)nn2)CCS(=O)(=O)N1Cc1ccc(-c2ccc(Cl)c(Cl)c2)cc1 (stereo unspecified),6.2,x,92.0*,6.5,35.1,12.2
CN1C(=O)c2cc(NC(=O)Nc3ccc(Cl)cc3)ccc2OC[C@@H]2O[C@H](CC(=O)O)CC[C@@H]21,-4.0,x,x,x,16.6,4.4
CCOc1ccc(C(=O)NCC(=O)OCc2c(C)noc2C)cc1,-7.8,-4.4,4.9,-4.5,1.1,72.9*
CN1CCN(CCOc2ccc(Cc3ccccc3)cc2)CC1,-0.5,13.4,-10.6,47.9*,4.6,-4.4
O=C(C[C@@H]1C[C@H]2c3cc(NC(=O)C4CCOCC4)ccc3O[C@H]2[C@@H](CO)O1)NCc1ccc(Oc2ccccc2)cc1,-7.2,x,x,x,8.5,-6.4
CCCNC(=O)N[C@@H]1CC[C@H](CCn2cc(C3CCCC3)nn2)O[C@@H]1CO,5.3,x,x,x,3.1,-7.1
CC(=O)N(C)C[C@H]1Oc2ncc(C#Cc3cccc(F)c3)cc2C(=O)N([C@@H](C)CO)C[C@H]1C,-27.3,x,x,x,-0.4,x
COc1ccc2nc(SCC(=O)N3CC(=O)Nc4ccccc43)c(C#N)cc2c1,x,-3.9,-5.5,5.9,x,x
S=C(Nc1ccc(Cl)c(Cl)c1)N1CCCC1,-5.1,-0.8,-14.3,-0.5,-13.5,5.0
C[C@@H]1CCCCO[C@@H](CN(C)S(=O)(=O)c2ccccc2)[C@H](C)CN([C@@H](C)CO)C(=O)c2cc(NC(=O)NC3CCCCC3)ccc2O1,3.2,x,x,x,3.7,10.1
O=C([C@H]1[C@H](CO)[C@H]2Cn3c(ccc(-c4ccccc4)c3=O)[C@@H]1N2)N1CCCCC1,-9.1,x,x,x,-9.9,-10.7
COc1ccc(CN(C)C[C@H]2Oc3ccc(NC(=O)Nc4ccc5c(c4)OCO5)cc3CC(=O)N([C@H](C)CO)C[C@H]2C)cc1,-14.7,x,x,x,-1.6,103.5*
CCCCCCCC(=O)N/N=C/c1ccc([N+](=O)[O-])o1,-2.0,36.8,3.7,-3.0,-11.1,-8.9
COCC(=O)N1CC(=O)N2[C@@H](CO)[C@@H](c3ccc(C#CC4CCCC4)cc3)[C@@H]2C1,-5.9,x,x,x,10.6,x
SMILES,EWS-Fli block,TRPM1 prom inh,Shn3 3UTR inh,EBV LMP1 NFkB,LGR2 antag,PAX8 inh HTS
CCn1c([N+](=O)[O-])nc2c1c(=O)[nH]c(=O)n2C,9.4,25.7,49.1,-6.9,u,69.2*
COc1c(C=O)c2c(c(OC)c1OC)-c1ccc(OC)c(=O)cc1C(NC(C)=O)CC2 (stereo unspecified),41.6,42.4,34.4,-15.5,-24.9,87.0*
O=C(Nc1nc2ccccc2[nH]1)c1ccccc1,x,6.3,16.9,6.2,x,x
CCN(CC)c1ccc(/C=N/Nc2nc(C)cc(=O)[nH]2)c(O)c1,18.9,44.1,82.7,60.6*,15.3,74.6*
CCC(=O)Nc1ccc2c(c1)OC[C@@H](C)N(C(=O)C1CC1)C[C@@H](C)[C@H](OC)CN(C)C2=O,-4.6,x,x,x,-1.8,x
COc1cc2cc(C(=O)N3CCN(c4ccccc4OC)CC3)[nH]c2cc1OC,7.8,7.4,2.4,53.0*,24.6,7.6
CC(C)(C)NC(=O)C(c1ccc(C#N)cc1)n1c(=O)c(-c2cc3ccccc3[nH]2)nc2ccccc21 (stereo unspecified),17.3,x,x,x,-11.8,65.3*
CCCNC(=O)N(C)C[C@H]1Oc2cc(C#CC(C)C)ccc2S(=O)(=O)N([C@@H](C)CO)C[C@@H]1C,-1.5,x,x,x,-1.9,12.0
Cc1ccc(CSc2nnc(SCC(=O)N/N=C/c3ccc(C(=O)O)cc3)s2)cc1,60.4*,-5.2,-8.8,-5.8,66.9*,-13.7
CC(C)NC(=O)N[C@H]1C=C[C@H](CC(=O)NCCN2CCCC2)O[C@H]1CO,3.2,x,x,x,1.2,-3.6
CCOc1ccc(C(=O)Nc2ccc(NC(=O)c3ccccc3)cc2)cc1Br,10.5,-5.1,2.9,-0.3,6.7,-20.7
COc1ccccc1NCC(=O)N/N=C/c1c(O)ccc2ccccc12,1.5,26.2,54.4,-3.9,28.6,40.4
CCc1ccc(CNCc2ccc(OCC(O)CN(C)Cc3ccccc3)cc2)nc1 (stereo unspecified),42.7,6.4,86.0*,21.4,0.8,32.7
CN(c1cccc(Cl)c1)S(=O)(=O)c1cccc(C(=O)Nc2nc3ccccc3[nH]2)c1,18.6,-9.0,30.3,30.1,u,71.1*
C[C@@H]1CN([C@@H](C)CO)C(=O)c2cc(NC(=O)Nc3ccc(C(F)(F)F)cc3)ccc2O[C@H]1CN(C)C(=O)Nc1ccc(C(F)(F)F)cc1,20.9,x,x,x,14.7,91.7*
CS(=O)(=O)c1ccc(C(=O)Nc2ccc(N3CCOCC3)cc2)c(Cl)c1,-11.6,2.7,-12.1,-4.3,4.4,-0.1
CCN(CC)c1ccc2cc(-c3nc4ccccc4[nH]3)c(=O)oc2c1,x,78.8*,49.3,10.9,x,x
Cn1c(NCc2ccccc2)nc2c1c(=O)n(Cc1ccc(Br)cc1)c(=O)n2C,x,8.5,20.0,15.3,x,x
CC(C)(C)OC(=O)[C@H](Cc1ccccc1)NC(=O)c1nc[nH]c1C(=O)N[C@@H](Cc1ccccc1)C(=O)OC(C)(C)C,16.9,12.5,15.9,-3.6,30.7,103.8*
COCCNC(=O)C[C@@H]1C[C@@H]2c3cc(NC(=O)c4cccnc4)ccc3O[C@@H]2[C@@H](CO)O1,-1.3,x,x,x,15.6,18.5

# High-throughput results: PubChem, Broad Institute
